Bioassay records: PubChem, several laboratories
Sampled rows, rich in hits. Any-hit rate of the full collection: about 3.8%.
FGF22 binding = binders of human FGF22 protein, primary screen, FGF22 synaptogenesis inhibitor project, biophysical, thermal shift, single point; Fibroblast growth factor 22 (Homo sapiens), Q9HCT0; recombinant FGF22 thermal shift, SYPRO orange fluorescence; percent of sucrose octasulfate shift, DMSO zero; activity (Tm shift, normalised), % at 9.99 µM; hit rate 1.5% among 340,000;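 active = mean Tm shift, scaled 0 neutral to 100 positive control, at about 1.3% or above, every replicate too, limit read from the data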
ADAM17 inh = ADAM17 inhibitors, primary screen, biochemical, QFRET; Disintegrin and metalloproteinase domain-containing protein 17 (Homo sapiens), P78536; recombinant ADAM17, EDANS/DABCYL FRET peptide cleavage; inhibition, % at 6.95 µM; hit rate 0.83% among 370,000;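 active = inhibition above the mean of compounds lying between control limits plus 3 SD, set per campaign, cut at about 8.5% in these data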;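 note: 0% = DMSO-only wells as the low control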
rRNA inh HTS = reduced GFP signal of wild-type E. coli, primary screen, bacterial rRNA inhibitor project, GFP/RFP fluorescence, OD600, single point | E. coli WT GFP vs humanized-ribosome RFP mutants, 24 h; stronger effect = lower value; DMSO median 0, no signal -100 | GFP signal change (wild-type ribosome), % (no concentration beside the values) | hit rate 1.6% among 350,000;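 active = significant combined selectivity score with lowered wild-type GFP, culture density cut under 30%, mutant RFP and density less affected; inactive = any of these conditions unmet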
proKLK7 act = proKLK7 zymogen activators, primary screen, biochemical, fluorescence intensity. purified proKLK7, EDANS-DABCYL substrate fluorescence; 100% is mature enzyme control, 0% vehicle. activation, % at 7 µM. hit rate 0.9% among 370,000;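 active = activation above the mean of all tested compounds plus 3 SD, computed per campaign excluding outliers beyond control limits, cut at about 13% in these data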
ADAM10 inh = human ADAM10 inhibitors, primary screen, biochemical, QFRET, HTS; Disintegrin and metalloproteinase domain-containing protein 10 (Homo sapiens), O14672; recombinant ADAM10, EDANS/DABCYL FRET peptide cleavage, 3 h; inhibition, % at 7 µM; hit rate 0.62% among 370,000; AID 720582, 2013;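 active = inhibition above a per-campaign cutoff equal to the mean of compounds falling between control-based bounds plus 3 SD, cut at about 20% in these data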;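 note: 0% = DMSO wells while the 100% control is not disclosed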
Target sequence (O14672 214-748 limits assumed): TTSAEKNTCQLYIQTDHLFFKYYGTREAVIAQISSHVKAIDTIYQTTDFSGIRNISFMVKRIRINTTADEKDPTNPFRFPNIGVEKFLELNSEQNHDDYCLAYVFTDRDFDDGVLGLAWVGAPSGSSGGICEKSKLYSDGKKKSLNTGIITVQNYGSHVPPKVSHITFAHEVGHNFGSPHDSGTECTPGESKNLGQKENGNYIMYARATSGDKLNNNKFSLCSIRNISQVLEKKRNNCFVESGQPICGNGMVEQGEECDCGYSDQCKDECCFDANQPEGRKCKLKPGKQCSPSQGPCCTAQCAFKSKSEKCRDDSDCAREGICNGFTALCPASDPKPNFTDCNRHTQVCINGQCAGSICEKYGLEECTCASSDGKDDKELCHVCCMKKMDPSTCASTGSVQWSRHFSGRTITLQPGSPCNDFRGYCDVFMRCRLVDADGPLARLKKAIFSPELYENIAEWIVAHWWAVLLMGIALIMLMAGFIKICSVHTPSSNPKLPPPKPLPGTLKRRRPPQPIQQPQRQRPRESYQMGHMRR
ADAM10 confirm = human ADAM10 inhibitors, confirmation, biochemical, QFRET, triplicate. shares compounds with ADAM10 inh. inhibition, % at 6.95 µM. hit rate 1% among 2,100. ADAM10 QFRET peptide cleavage, EDANS fluorescence;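 active = inhibition above about 20% chosen separately for each screening run, limit read from the data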;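 note: 0% = DMSO wells and 100% = marimastat wells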
ADAM17 counter = ADAM17 inhibitors, counter-screen for ADAM10 exosite inhibitor project, biochemical, QFRET, high throughput | ADAM17 QFRET peptide cleavage, EDANS fluorescence | shares compounds with ADAM10 inh | hit rate 0.5% among 2,100 | inhibition, % at 6.95 µM;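 active = mean triplicate inhibition above the solvent-only control wells' mean plus 3 SD, cut at about 12% in these data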;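 note: 0% = DMSO wells and 100% = marimastat wells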
ADAM10 counter = ADAM10 inhibitors, counter-screen for ADAM17 exosite inhibitor project, biochemical, FRET, human ADAM10; hit rate 47% among 2,900; recombinant ADAM10, EDANS/DABCYL FRET peptide cleavage, 3 h; inhibition, % at 6.95 µM; shares compounds with ADAM17 inh;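 active = mean inhibition over the triplicate runs exceeds the activity threshold set in the earlier primary screen, cut at about 20% in these data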;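 note: 0% = DMSO wells and 100% = marimastat wells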
ADAM17 confirm = ADAM17 inhibitors, hit retest, confirmation, biochemical, QFRET peptide cleavage. shares compounds with ADAM17 inh. recombinant ADAM17, EDANS/DABCYL QFRET peptide cleavage. inhibition, % at 6.95 µM. hit rate 65% among 2,900. AID 743257, 2014;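 active = mean inhibition across replicates above the hit cutoff set in the primary screen, cut at about 8.5% in these data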;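 note: 0% = DMSO wells and 100% = marimastat wells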
Numbers without * were called inactive; i = inactive; . = no result given.

SMILES	FGF22 binding	ADAM17 inh	rRNA inh HTS	proKLK7 act	ADAM10 inh	ADAM10 confirm	ADAM17 counter	ADAM10 counter	ADAM17 confirm
Cc1c(C(=O)NCCC2=CCCCC2)oc2ccc(S(=O)(=O)N3CCC4(CC3)OCCO4)cc12	.	8.9*	.	1	22*	6	2	16	10*
CC1Oc2ccccc2N(CC(=O)Nc2ccc3c(c2)OCO3)C1=O (centres undefined)	.	7	.	-1	9	.	.	.	.
COc1ccc2c3c([nH]c2c1)[C@H](CO)N(C(C)=O)CC31CN(Cc2cc(-c3ccccc3)on2)C1	0	.	-1	.	.	.	.	.	.
CCOC(=O)N1CCC(N2C(=O)c3ccccc3C2=O)CC1	0	2	1	0	-9	.	.	.	.
CO[C@H]1CN(C)C(=O)c2cc(NS(C)(=O)=O)ccc2OC[C@@H](C)N(CC2CCCCC2)C[C@H]1C	-1	.	0	.	.	.	.	.	.
COC(=O)[C@]12C[C@H](CC(=O)NCCc3ccccc3OC)C(=O)N(Cc3cccc4ccccc34)C1=C[C@H](C(C)C)O[C@@H]2C1CC1	.	11*	.	0	22*	8	2	27*	17*
COc1ccc(CNC(=O)CN(Cc2ccccc2)S(=O)(=O)c2ccc(Cl)cc2)cc1	.	21*	.	0	29*	4	1	13	10*
O=C(Nc1ccc(F)c(Cl)c1)c1cc(C2CCCN(S(=O)(=O)c3cccs3)C2)on1 (centres undefined)	0	5	-10	-1	4	.	.	.	.
O=C(CSc1nc2ccccc2c(=O)n1-c1ccc(F)c(Cl)c1)Nc1cccc(S(=O)(=O)N2CCOCC2)c1	1	10*	2	0	20*	8	2	30*	20*
Cc1cccc(C(=O)N/N=C/c2ccc(OC3CSC3)cc2)c1	0	-2	2	1	1	.	.	.	.
C[C@H](CO)N1C[C@H](C)[C@@H](CN(C)C(=O)Cc2ccccn2)Oc2ncc(C#CC3CCCC3)cc2C1=O	0	.	-4	.	.	.	.	.	.
O=C1OC(c2ccccc2)(c2ccccc2)c2ccccc21	0	1	-6	0	9	.	.	.	.
Cc1ccccc1NC(C)C(=O)N/N=C/c1ccccc1OCc1cccc(Br)c1 (centres undefined)	.	9.7*	.	-1	24*	17	6	16	14*
N#Cc1c(Cl)nc(N/N=C/c2ccccc2)c(Cl)c1Cl	1	9.1*	-54	0	23*	31*	15*	-121	-24
CC1=C(C(=O)Nc2ccc([N+](=O)[O-])cc2)C(c2cccc(C(F)(F)F)c2)NC(=S)N1c1ccccc1 (centres undefined)	.	18*	.	-1	34*	6	2	59*	32*
CCOc1cc(-c2nc(-c3ccccc3)c(-c3cc([N+](=O)[O-])ccc3C)[nH]2)ccc1O	.	12*	.	-1	31*	7	3	21*	12*
Cc1ccccc1-n1c(SCC(=O)N/N=C/C=C/c2ccccc2[N+](=O)[O-])nc2ccccc2c1=O	0	10.0*	11	0	23*	5	1	18	12*
O=[N+]([O-])c1cccnc1N1CCC(c2cc(-c3cccc(C(F)(F)F)c3)n[nH]2)CC1	.	11*	.	0	20*	15	3	48*	19*
O=[N+]([O-])c1cccnc1N1CCC(c2cc(-c3ccc(Cl)cc3Cl)n[nH]2)CC1	.	11*	.	0	30*	8	2	31*	17*
C[C@H]1CCCCO[C@H](CN(C)S(=O)(=O)c2ccc(F)cc2)[C@@H](C)CN([C@@H](C)CO)C(=O)c2cc(NC(=O)Nc3ccc(C(F)(F)F)cc3)ccc2O1	.	.	-3	.	.	.	.	.	.
CC(C)CNS(=O)(=O)c1cc(C(=O)OCC(=O)c2ccc3c(c2)OCCO3)c(Cl)cc1Cl	1	8	4	-1	14	.	.	.	.
COc1ccc(NC(C)C(=O)N/N=C/c2ccccc2OCc2cccc(Br)c2)cc1 (centres undefined)	.	8.8*	.	0	21*	11	3	48*	22*
CC(C)(C)OC(=O)N1CCCC(C(=O)Nc2cccc(C(=O)NCCCCc3ccccc3)c2)C1 (centres undefined)	0	13*	-8	0	22*	3	1	18	12*
C[C@H](CO)N1C[C@H](C)[C@H](CN(C)S(=O)(=O)c2ccc(Cl)cc2)Oc2ccc(NS(=O)(=O)c3ccc(Cl)cc3)cc2CC1=O	0	.	1	.	.	.	.	.	.
Oc1ccc(C[C@@H](CN2CCC[C@@H]2CN2C(=S)NC[C@@H]2Cc2ccccc2)N2C[C@H](Cc3ccccc3)N(CCc3ccccc3)C2=S)cc1	0	8	18	0	18	.	.	.	.
Cc1ccc(S(=O)(=O)NCN2C(=O)c3ccccc3C2=O)cc1	0	-1	13	-1	-1	.	.	.	.
CCC(=O)c1ccc(OCC(O)CNCc2ccc(F)cc2)cc1 (centres undefined)	0	1	.	0	-4	.	.	.	.
CCCc1cc(=O)oc2c(CNc3ccc(OCC)cc3)c(O)ccc12	0	i	14	-15	i	.	.	.	.
